# PubChem BioAssay (NCI)
# Where “and” joins values, the source holds several entries; their conditions need not be identical. Equal entries are not always repeated. Compounds without any hit were thinned out: in the full panel of roughly 83,000, 20% have a hit.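 Cell lines were cultured in 96-well plates, exposed to a single compound concentration, and assessed for percent growth 48 hours later.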 Calls of active or inactive are those of the source. How the source made its calls: active means growth percent below 10; inactive means the rest.
# Columns and labels:
# Assay in all cases: NCI-60 one-dose screen, 48 h (100 = growth as untreated, 0 = no growth, -100 = all killed)
# Conditions in all cases: 10 µM unless noted
# [1] = system: BT-549 breast
# [2] = system: MDA-MB-435 melanoma
# [3] = system: SW-620 colon
# [4] = system: MCF7 breast
# [5] = system: HCT-116 colon
# [6] = system: HCC-2998 colon
# [7] = system: KM12 colon
SMILES,growth [1],growth [2],growth [3],growth [4],growth [5],growth [6],growth [7]
CCCCCCCCCCCC[S+](C)CC(=O)[O-] (stereo unspecified),-29.2% (active),47.2% (inactive),69.9% (inactive),58.2% (inactive),45.5% (inactive),34.4% (inactive),
Cc1ccc2cccc(OC(=O)Nc3cccc(C(F)(F)F)c3)c2n1,108% (inactive),91.3% (inactive),58% (inactive),72.2% (inactive),38% (inactive),87.6% (inactive),44.5% (inactive)
O=C(Cc1nc2cc(Cl)c(Cl)cc2nc1CC(=O)c1ccccc1)c1ccccc1,52% (inactive),67.4% (inactive),92.6% (inactive),9.51% (active),56.8% (inactive),92.8% (inactive),77.3% (inactive)
COC(=O)Nc1nc2ccc(C3(c4ccc(F)cc4)OCCO3)cc2[nH]1,47.5% (inactive),-53.3% (active),30.7% (inactive),15.7% (inactive),25.2% (inactive),16.7% (inactive),25.6% (inactive)
O=C1C=CC(=O)N1C1CCCCCCCCCCC1,87.5% (inactive),82.6% (inactive),-27.4% (active),69.8% (inactive),0.595% (active),106% (inactive),104% (inactive)
N#CC(I)CS(=O)(=O)c1ccccc1 (stereo unspecified),97% (inactive),109% (inactive),26.3% (inactive),91.5% (inactive),-10.5% (active),107% (inactive),96.1% (inactive)
CC(C)(C)CC(C)(C)c1ccc(OCCOCCSC(=N)N)cc1,28% (inactive),-64.8% (active),-2.39% (active),4.55% (active),-65% (active),-32.3% (active),36.9% (inactive)
Nc1nc2ncc(CNc3ccc(C(=O)NC(CCC(=O)NC(CCC(=O)NC(CCC(=O)NC(CCC(=O)NC(CCC(=O)O)C(=O)O)C(=O)O)C(=O)O)C(=O)O)C(=O)O)cc3)nc2c(=O)[nH]1 (stereo unspecified),106% (inactive),111% (inactive),105% (inactive),98.7% (inactive),103% (inactive),117% (inactive),101% (inactive)
O=C(c1ccccc1)C(Br)C(Br)c1ccccc1 (stereo unspecified),101% (inactive),74.6% (inactive),-76.9% (active),31.3% (inactive),-95.7% (active),93.3% (inactive),55.1% (inactive)
O=C(/C(Cl)=N/O)c1ccc(-c2ccccc2)cc1,94.7% (inactive),114% (inactive),110% (inactive),89.5% (inactive),113% (inactive),105% (inactive),108% (inactive)
Nc1ccc(-c2ccc(N)c(S(=O)(=O)O)c2)cc1S(=O)(=O)O,113% (inactive),115% (inactive),107% (inactive),104% (inactive),107% (inactive),113% (inactive),103% (inactive)
NNc1cccc([N+](=O)[O-])c1,93.6% (inactive),86.8% (inactive),63.2% (inactive),106% (inactive),70.4% (inactive),110% (inactive),52.5% (inactive)
CCCCCCCCCCCCN1C(C)=CS/C1=C\C=C\c1scc(C)[n+]1CCCCCCCCCCCC,23.7% (inactive),13.6% (inactive),30.7% (inactive),7.9% (active),17.7% (inactive),28.4% (inactive),14.8% (inactive)
CC1CC(C)(C)OB(OC(C)CC(C)(C)OB2OC(C)CC(C)(C)O2)O1 (stereo unspecified),77.7% (inactive),107% (inactive),117% (inactive),96.6% (inactive),99.9% (inactive),93.3% (inactive),101% (inactive)
Nc1cccc2cccc([N+](=O)[O-])c12,105% (inactive),108% (inactive),106% (inactive),86.6% (inactive),104% (inactive),103% (inactive),
N#C/C(=N\Nc1ccc(Cl)cc1)C(=O)C1CC1,40.2% (inactive),41% (inactive),63.1% (inactive),51.7% (inactive),63.9% (inactive),72.1% (inactive),56.2% (inactive)
CC(=O)N1CC(=O)NC1=S,103% (inactive),98.3% (inactive),102% (inactive),94.1% (inactive),102% (inactive),95% (inactive),
COc1cc(/C=C2\SC(=S)N(/C=C/c3nc4ccccc4[nH]c3=O)C2=O)cc(OC)c1OC,80.8% (inactive),81.9% (inactive),91.2% (inactive),82.1% (inactive),78.8% (inactive),87.5% (inactive),
COc1c(C)c2c(c(O)c1C/C=C(\C)CCC(=O)O)C(=O)OC2,35.4% (inactive),30.1% (inactive),21.7% (inactive),23.9% (inactive),13.3% (inactive),33.3% (inactive),29.1% (inactive)

SMILES,growth [1],growth [2],growth [3],growth [4],growth [5],growth [6],growth [7]
Cc1ccccc1N=C(N)Nc1ccccc1C (tested in a mixture with another compound),96.1% (inactive),89.5% (inactive),74.9% (inactive),94.2% (inactive),83.4% (inactive),97.8% (inactive),
O=C1C=CC(O)=CC1=P(c1ccccc1)(c1ccccc1)c1ccccc1,,103% (inactive),98.2% (inactive),,88% (inactive),-29.4% (active),99.7% (inactive)
O=[N+]([O-])c1ccc(Oc2ccccc2Cl)c([N+](=O)[O-])c1,,81.5% (inactive),39.9% (inactive),89.4% (inactive),88.2% (inactive),112% (inactive),89.2% (inactive)
S=C(SSC(=S)N1CCOCC1)N1CCOCC1,141% (inactive),,-57.5% (active),66.5% (inactive),40.1% (inactive),49.6% (inactive),69.5% (inactive)
Oc1c(C(Nc2ccccc2)c2ccccc2)ccc2cccnc12 (stereo unspecified),49.8% (inactive),23.8% (inactive),45.1% (inactive),,19.3% (inactive),44.9% (inactive),32.5% (inactive)
O=[N+]([O-])/C(=C/c1ccccc1)c1ccccc1,93% (inactive),,107% (inactive),97.4% (inactive),96.5% (inactive),94.1% (inactive),
Cc1ccc(/C=C2\CNC/C(=C\c3ccc(C)cc3)C2=O)cc1,-72.2% (active),,-44.1% (active),,-60% (active),-81.3% (active),-78.6% (active)
O=C(Cc1ccccc1)C(F)(F)F,97.5% (inactive),,108% (inactive),103% (inactive),95.5% (inactive),108% (inactive),103% (inactive)
COc1cc(NC(=O)C2=C(C)NC(C)=C(C(=O)Nc3cc(OC)c(Cl)cc3OC)C2c2cccc([N+](=O)[O-])c2)c(OC)cc1Cl,36.9% (inactive),9.7% (active),46.4% (inactive),14.5% (inactive),23.9% (inactive),15.6% (inactive),18.3% (inactive)
Nc1nc(-c2ccccc2)nc(N)c1N=O,56.3% (inactive),46.7% (inactive),1.65% (active),33% (inactive),51.6% (inactive),103% (inactive),58.8% (inactive)
C[C@@]1(CO)[C@H](O)CC[C@@]2(C)[C@H]1CC[C@H]1C[C@@H]3C[C@@]12CC[C@@]3(O)COC(=O)CN,46.3% (inactive),55.1% (inactive),50.9% (inactive),,33.3% (inactive),,61.8% (inactive)
COc1cc(/C=C/c2ccnc3ccccc23)cc(OC)c1OC,11.7% (inactive),-8.94% (active),17.4% (inactive),,20% (inactive),34.6% (inactive),
C=C(CO)C(=O)OC1CC(=C)C2CC(O)C(C)C2C2OC(=O)C(=C)C12 (stereo unspecified),,,,73.2% [100 µM] (inactive) and -86.7% [100 µM] (active),,,
COc1ccc2nc3cc([N+](=O)[O-])ccc3c(NNc3ccccc3)c2c1,67.3% (inactive),107% (inactive),86.1% (inactive),72.9% (inactive),41.2% (inactive),,81.7% (inactive)
CC(C)(C)c1ccc(CCO)cc1,86.1% (inactive),89% (inactive),114% (inactive),101% (inactive),99.7% (inactive),95.2% (inactive),115% (inactive)
CCC(C)C(N)C(=O)NC(CC(N)=O)C(=O)NC(CC(C)C)C(=O)NC(CCCCN)C(=O)NC(C)C(=O)NC(CC(C)C)C(=O)NC(C)C(=O)NC(C)C(=O)NC(CC(C)C)C(=O)NC(C)C(=O)NC(CCCCN)C(=O)NC(CCCCN)C(=O)NC(C(=O)NC(CC(C)C)C(N)=O)C(C)CC (stereo unspecified),134% (inactive),77.7% (inactive),103% (inactive),97.4% (inactive),82.5% (inactive),,90.2% (inactive)
CC(C)N=C(N)/N=C(\N)Nc1ccc2ccc3ccccc3c2c1,-55.3% (active),-93.7% (active),,-90.5% (active),3.26% (active),-90.9% (active),-82.2% (active)
CCOc1ccc(Nc2nc3c(s2)C(=O)c2ccccc2C3=O)cc1,87.4% (inactive),,70% (inactive),42.9% (inactive),52.7% (inactive),118% (inactive),81.4% (inactive)
Clc1ccc(Cc2nc3ccccc3s2)cc1,86.7% (inactive),92.5% (inactive),101% (inactive),,97.8% (inactive),103% (inactive),93.2% (inactive)

SMILES,growth [1],growth [2],growth [3],growth [4],growth [5],growth [6],growth [7]
COc1ccc(NC(=O)/C(=C/N2C(=O)/C(=C/c3ccc(OC)c(OC)c3)NC2=S)C(C)=O)cc1,55.2% (inactive),,83.6% (inactive),40.9% (inactive),73.7% (inactive),88.7% (inactive),
CCN(CC)CCNC(Cc1ccccc1)c1ccc(OCc2ccccc2)cc1 (stereo unspecified),76.8% (inactive),,77.2% (inactive),78.2% (inactive),49.9% (inactive),45.4% (inactive),80.7% (inactive)
Cc1cc2cccnc2c2ncccc12,36% (inactive),35.9% (inactive),31.6% (inactive),3.96% (active),14% (inactive),29.5% (inactive),28.5% (inactive)
CC1(C)CCCC2=C1C(=O)N(SC(Cl)(Cl)Cl)C2=O,95.8% (inactive),,88% (inactive),67.3% (inactive),75.5% (inactive),96.5% (inactive),101% (inactive)
O=C1/C(=C/c2ccccn2)CCc2ccccc21,106% (inactive),88.5% (inactive),85.5% (inactive),,90.4% (inactive),100% (inactive),86.9% (inactive)
CC(=O)Nc1ccc(C(=O)CCl)cc1,58.6% (inactive),,-16.6% (active),3.18% (active),32.3% (inactive),102% (inactive),85.7% (inactive)
COc1cc2c(c(OC)c1OC)-c1ccc(NCc3ccccc3)c(=O)cc1[C@@H](NC(C)=O)CC2,0.422% (active),,16.6% (inactive),7.93% (active),9.33% (active),10.6% (inactive),12.7% (inactive)
CCSc1nc2ccccc2o1,,111% (inactive),106% (inactive),99.5% (inactive),111% (inactive),117% (inactive),108% (inactive)
c1ccc(-c2cccc(-c3ccccn3)n2)nc1,,33.9% (inactive),29.6% (inactive),14.1% (inactive),6.59% (active),18.7% (inactive),27.6% (inactive)
c1ccc(-c2cc3cc4ccccc4cn3c2)cc1,,91.4% (inactive),89.9% (inactive),88.8% (inactive),88% (inactive),121% (inactive),86.2% (inactive)
CN(C)CC(C)(CN(C)C)C(=O)/C=C/c1c(Cl)cccc1Cl,51.1% (inactive),13.1% (inactive),4.63% (active),-60.9% (active),-41.2% (active),37.2% (inactive),-25.7% (active)
O=C/C=C/c1ccc([N+](=O)[O-])cc1,116% (inactive),,106% (inactive),90.3% (inactive),80.6% (inactive),95.8% (inactive),101% (inactive)
CCCCCCCCCCCC[n+]1ccc2ccccc2c1,-73.4% (active),-69.6% (active),-30% (active),-10.3% (active),-74.7% (active),-84.7% (active),-89.2% (active)
Cc1cc2nc(CC(=O)c3ccncc3)c(=O)[nH]c2cc1C,88.9% (inactive),,103% (inactive),88.5% (inactive),88.5% (inactive),102% (inactive),103% (inactive)
CCOC(=O)c1c(C)[nH]c2ccc(O)cc12,,100% (inactive),105% (inactive),,103% (inactive),107% (inactive),86.4% (inactive)
O=C1Nc2ccc(Br)cc2C1=O,105% (inactive),98.3% (inactive),86% (inactive),91.5% (inactive),94.2% (inactive),111% (inactive),96.7% (inactive)
COC(=O)[C@]1(C)CCC[C@]2(C)c3ccc(C(C)C)cc3C(=O)[C@@H](Br)[C@@H]12,116% (inactive),,86.3% (inactive),57.6% (inactive),85.3% (inactive),106% (inactive),104% (inactive)
O=C(Cc1nc2cc(Cl)c(Cl)cc2nc1CC(=O)c1cccnc1)c1cccnc1,2.99% (active),75.9% (inactive),90.3% (inactive),,52.7% (inactive),115% (inactive),85.9% (inactive)
NC(=S)Nc1ccc2c(c1)Cc1ccccc1-2,79.4% (inactive),,94.7% (inactive),,94.8% (inactive),97.6% (inactive),95.1% (inactive)
